We go through 15 compounds from PubChem BioAssay (EPA / NIEHS).

SMILES strings stand for the structures. “And” between values parts separate entries of the source, which are not always exact repeats. Equal values may be shown once. Records with an inconclusive call do not appear. More than one record can exist for a structure, and the calls need not agree. The source made the active and inactive calls. The calls were made as follows: active = hit-call score of the fitted dose curve at least 0.9, where 1 is the maximum; inconclusive = response in the unintended direction; inactive = score below 0.9.

The target in assay [1] is D(1A) dopamine receptor (Homo sapiens) (UniProt P21728). Description: NVS_GPCR_hDRD1: NovaScreen (NVS) G Protein-Coupled Receptor Assay for human Dopamine Receptor D1 (DRD1) (AID 2283269). An outline of the steps: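 Extracted HEK293 DRD1 is incubated 1 h with compound and a tritiated or iodinated radioligand, then filtered and counted. Screening runs 25 uM in duplicate with on-plate positive and negative controls.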
Sequence of D(1A) dopamine receptor (Homo sapiens) (P21728 whole entry, looked up): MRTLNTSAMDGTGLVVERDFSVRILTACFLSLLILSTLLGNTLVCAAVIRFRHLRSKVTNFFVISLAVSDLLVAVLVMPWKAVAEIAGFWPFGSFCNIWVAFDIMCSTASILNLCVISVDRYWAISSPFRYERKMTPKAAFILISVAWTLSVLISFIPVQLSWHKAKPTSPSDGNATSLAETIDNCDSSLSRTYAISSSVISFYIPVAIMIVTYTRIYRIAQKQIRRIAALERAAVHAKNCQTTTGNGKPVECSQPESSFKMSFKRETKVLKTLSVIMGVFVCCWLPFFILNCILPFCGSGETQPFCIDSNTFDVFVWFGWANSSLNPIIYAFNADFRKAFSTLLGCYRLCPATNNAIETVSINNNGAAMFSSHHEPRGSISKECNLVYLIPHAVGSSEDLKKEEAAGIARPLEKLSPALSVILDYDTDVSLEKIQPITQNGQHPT

The target of assay [2] is human Thromboxane A2 Receptor (TXA2), TBXA2R (gene 6915) (UniProt P21731). Description: NVS_GPCR_hTXA2: NovaScreen (NVS) G Protein-Coupled Receptor Assay for human Thromboxane A2 Receptor (TXA2) (AID 2283282).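 Also: actives reduce bound radioligand signal relative to DMSO baseline.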 The gist of the method: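 Human platelet-derived receptor preparation incubated with test chemical and radiolabelled ligand for 1 hour, cell-free. Bound label was separated by filtration and counted; displacement relative to DMSO controls gave activity, screened at 25 uM, then titrated.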
Sequence of human Thromboxane A2 Receptor (TXA2), TBXA2R (gene 6915) (P21731 whole entry, looked up): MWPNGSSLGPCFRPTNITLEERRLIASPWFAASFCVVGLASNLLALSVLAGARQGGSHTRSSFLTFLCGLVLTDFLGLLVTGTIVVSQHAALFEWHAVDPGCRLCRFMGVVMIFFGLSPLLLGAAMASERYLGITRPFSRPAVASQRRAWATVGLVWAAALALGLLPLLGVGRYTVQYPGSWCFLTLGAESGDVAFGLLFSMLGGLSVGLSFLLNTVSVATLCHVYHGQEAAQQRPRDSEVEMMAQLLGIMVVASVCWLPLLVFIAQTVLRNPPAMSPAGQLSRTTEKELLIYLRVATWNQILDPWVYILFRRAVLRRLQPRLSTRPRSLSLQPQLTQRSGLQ

Assay [3] concerns the target rat Serotonin, 5-Hydroxytryptamine Receptor 1 (5HT1), Non-Selective Binding, Htr1a (gene 24473) (UniProt P19327). Description: NVS_GPCR_r5HT1_NonSelective: NovaScreen (NVS) G Protein-Coupled Receptor Assay for rat Serotonin, 5-Hydroxytryptamine Receptor 1 (5HT1), Non-Selective Binding (AID 2283286). An outline of the steps:
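Binding of a radioligand to rat cortex membranes is read by filtration and scintillation counting after 1 h. Compounds were screened at 25 uM in duplicate. Actives were then titrated to a top of 50 uM. DMSO is the baseline.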

Assay [4] addresses human Opioid Receptor Mu (Opiate Mu), OPRM1 (gene 4988) (UniProt P35372). Description: NVS_GPCR_hOpiate_mu: NovaScreen (NVS) G Protein-Coupled Receptor Assay for human Opioid Receptor Mu (Opiate Mu) (AID 2283290).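 Also: hits lower bound tracer signal versus DMSO meaning displacement of the ligand.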 An outline of the steps: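 Here, radioligand binding to CHO-extracted receptor was measured after 2.5 h using filter-based scintillation detection. Initial single-concentration screening used 25 uM in duplicate with plate controls; confirmed actives went to concentration-response testing.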

Assay [5] has as its target human Neurokinin, NK2 Receptor, TACR2 (gene 6865) (UniProt P21452). Description: NVS_GPCR_hNK2: NovaScreen (NVS) G Protein-Coupled Receptor Assay for human Neurokinin, NK2 Receptor (AID 2283278).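 Also: actives reduce bound radioligand signal relative to DMSO baseline.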 The gist of the method:
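Test chemicals displace a radioligand from receptor prepared from CHO cells in a cell-free format, read after 4 hours by scintillation counting on filters. Screening starts at 25 uM in duplicate, and active chemicals then go to concentration series.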

The target in assay [6] is Muscarinic acetylcholine receptor M2 (Homo sapiens) (UniProt P08172). Description: NVS_GPCR_hM2: NovaScreen (NVS) G Protein-Coupled Receptor Assay for human Muscarinic, M2 Receptor (AID 2283273). The gist of the method:
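Filter-based radiodetection read bound radioligand 1 h after dosing CHO-derived membrane protein. Single-concentration duplicates (25 uM) first, then concentration-response for actives; signal loss versus DMSO scored.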

Assay [7] addresses Muscarinic acetylcholine receptor M1 (Homo sapiens) (UniProt P11229). Description: NVS_GPCR_hM1: NovaScreen (NVS) G Protein-Coupled Receptor Assay for human Muscarinic, M1 Receptor (AID 2283270). The gist of the method: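 Actives from a duplicate 25 uM single-point screen were retested in concentration series. Binding measured as displacement of a radioligand from CHO-derived receptor preparation, 1 h incubation, filtration and scintillation counting, analysed as signal loss against DMSO.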

In assay [8] the target is human Orphanin, Opioid Related Nociceptin Receptor 1 (ORL1), OPRL1 (gene 4987) (UniProt P41146). Description: NVS_GPCR_hORL1: NovaScreen (NVS) G Protein-Coupled Receptor Assay for human Orphanin, Opioid Related Nociceptin Receptor 1 (ORL1) (AID 2283283). The gist of the method: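 Cell-free binding using HEK293-derived receptor protein: radioligand displacement measured by filter scintillation 1 hour after dosing. Primary testing at 25 uM in duplicate, followed by singleton concentration series up to 50 uM; DMSO served as negative control.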
Sequence of human Orphanin, Opioid Related Nociceptin Receptor 1 (ORL1), OPRL1 (gene 4987) (P41146 whole entry, looked up): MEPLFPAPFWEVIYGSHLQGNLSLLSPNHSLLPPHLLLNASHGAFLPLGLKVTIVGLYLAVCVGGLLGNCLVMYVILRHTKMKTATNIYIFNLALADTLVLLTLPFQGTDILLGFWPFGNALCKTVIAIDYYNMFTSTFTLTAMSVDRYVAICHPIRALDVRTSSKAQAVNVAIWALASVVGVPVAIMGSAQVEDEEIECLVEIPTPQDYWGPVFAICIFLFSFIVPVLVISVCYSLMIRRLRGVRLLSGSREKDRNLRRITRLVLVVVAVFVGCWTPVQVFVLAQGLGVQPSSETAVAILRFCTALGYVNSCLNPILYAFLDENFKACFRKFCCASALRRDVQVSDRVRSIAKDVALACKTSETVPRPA

For assay [9], the target named is human Leukotriene B4 Receptor 1 (LTB4-BLT1), LTB4R (gene 1241) (UniProt Q15722). Description: NVS_GPCR_hLTB4_BLT1: NovaScreen (NVS) G Protein-Coupled Receptor Assay for human Leukotriene B4 Receptor 1 (LTB4-BLT1) (AID 2283271). An outline of the steps: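 Cell-free human neutrophil receptor preparation, 1 h exposure, radioligand binding read by filter scintillation counting. Single 25 uM duplicate screen, then concentration series topping at 50 uM; binding loss scored against DMSO baseline.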
Sequence of human Leukotriene B4 Receptor 1 (LTB4-BLT1), LTB4R (gene 1241) (Q15722 whole entry, looked up): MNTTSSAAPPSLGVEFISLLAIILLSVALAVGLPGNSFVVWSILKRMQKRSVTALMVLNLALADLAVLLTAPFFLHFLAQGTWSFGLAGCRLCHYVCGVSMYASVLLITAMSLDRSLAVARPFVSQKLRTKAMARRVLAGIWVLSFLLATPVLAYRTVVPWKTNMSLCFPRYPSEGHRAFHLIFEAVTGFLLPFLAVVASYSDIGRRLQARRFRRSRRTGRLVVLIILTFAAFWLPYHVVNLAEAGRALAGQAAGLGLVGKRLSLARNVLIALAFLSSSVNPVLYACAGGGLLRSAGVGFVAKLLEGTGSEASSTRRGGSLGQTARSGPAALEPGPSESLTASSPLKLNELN

Assay [10] has as its target human Muscarinic, M4 Receptor, CHRM4 (gene 1132) (UniProt P08173). Description: NVS_GPCR_hM4: NovaScreen (NVS) G Protein-Coupled Receptor Assay for human Muscarinic, M4 Receptor (AID 2283274). The gist of the method:
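Filter-based scintillation counting of radioligand bound to CHO-expressed human M4 preparations after 1 h; loss of signal fitted versus DMSO. Initial duplicate testing at 25 uM, concentration-response follow-up for actives.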

The target of assay [11] is Muscarinic acetylcholine receptor M5 (Homo sapiens) (UniProt P08912). Description: NVS_GPCR_hM5: NovaScreen (NVS) G Protein-Coupled Receptor Assay for human Muscarinic, M5 Receptor (AID 2283275). The gist of the method: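 Chemicals passing a primary duplicate screen at 25 uM were run as singleton concentration series, maximum 50 uM. Displacement of a specific radioligand from CHO-extracted receptor was read by filter scintillation after 1 h, relative to DMSO.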

Assay [12] deals with human Opioid Receptor Delta 1 (Opiate D1), OPRD1 (gene 4985) (UniProt P41143). Description: NVS_GPCR_hOpiate_D1: NovaScreen (NVS) G Protein-Coupled Receptor Assay for human Opioid Receptor Delta 1 (Opiate D1) (AID 2283280). An outline of the steps:
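Membrane preparations from CHO cells bearing the human receptor were incubated 1 h with test chemical, and bound radioligand was counted after filtration. Actives from 25 uM duplicate screening were retested in concentration-response.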

Assay [13] concerns 5-hydroxytryptamine receptor 2C (pig). Description: NVS_GPCR_p5HT2C: NovaScreen (NVS) G Protein-Coupled Receptor Assay for pig Serotonin, 5-Hydroxytryptamine Receptor 2C (5HT2C) (AID 2283288). The gist of the method: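 Radioligand displacement on membranes from pig choroid plexus, detected by filter scintillation counting after 1 h. Tested first at a single 25 uM in duplicate, then in concentration-response for actives; DMSO served as baseline.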

Assay [14] concerns the target human Vasopressin 1A Receptor (V1A), AVPR1A (gene 552) (UniProt P37288). Description: NVS_GPCR_hV1A: NovaScreen (NVS) G Protein-Coupled Receptor Assay for human Vasopressin 1A Receptor (V1A) (AID 2283284). The gist of the method:
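Single-concentration duplicate screen at 25 uM, with concentration-response follow-up (top 50 uM) for actives. The assay measured displacement of a radioligand from human platelet-derived receptor after 1.5 h, detected by filtration and scintillation counting.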

Sequence of human Opioid Receptor Mu (Opiate Mu), OPRM1 (gene 4988) (P35372 whole entry, looked up): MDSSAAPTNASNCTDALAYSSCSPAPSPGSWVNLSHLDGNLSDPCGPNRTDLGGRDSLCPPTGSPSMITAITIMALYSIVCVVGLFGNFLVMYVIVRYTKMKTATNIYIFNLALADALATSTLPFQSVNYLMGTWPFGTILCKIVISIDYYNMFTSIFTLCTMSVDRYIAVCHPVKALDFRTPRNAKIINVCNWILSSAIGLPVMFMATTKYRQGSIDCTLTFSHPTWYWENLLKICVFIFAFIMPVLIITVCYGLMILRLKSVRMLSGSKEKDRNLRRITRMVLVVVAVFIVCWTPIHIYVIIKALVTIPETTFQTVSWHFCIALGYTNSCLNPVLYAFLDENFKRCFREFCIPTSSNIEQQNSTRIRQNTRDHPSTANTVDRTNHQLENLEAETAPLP
Sequence of human Neurokinin, NK2 Receptor, TACR2 (gene 6865) (P21452 whole entry, looked up): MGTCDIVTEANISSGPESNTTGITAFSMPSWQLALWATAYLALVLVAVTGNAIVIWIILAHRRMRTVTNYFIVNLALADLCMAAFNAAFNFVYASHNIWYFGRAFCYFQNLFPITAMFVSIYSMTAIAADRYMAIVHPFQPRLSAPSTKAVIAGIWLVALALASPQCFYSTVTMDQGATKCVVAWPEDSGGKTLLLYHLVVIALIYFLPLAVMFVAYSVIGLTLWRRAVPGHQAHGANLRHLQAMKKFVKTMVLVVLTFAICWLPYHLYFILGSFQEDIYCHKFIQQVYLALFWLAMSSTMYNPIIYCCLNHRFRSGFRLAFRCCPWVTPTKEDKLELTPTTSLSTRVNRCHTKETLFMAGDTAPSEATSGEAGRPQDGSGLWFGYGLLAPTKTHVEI
Sequence of Muscarinic acetylcholine receptor M2 (Homo sapiens) (P08172 whole entry, looked up): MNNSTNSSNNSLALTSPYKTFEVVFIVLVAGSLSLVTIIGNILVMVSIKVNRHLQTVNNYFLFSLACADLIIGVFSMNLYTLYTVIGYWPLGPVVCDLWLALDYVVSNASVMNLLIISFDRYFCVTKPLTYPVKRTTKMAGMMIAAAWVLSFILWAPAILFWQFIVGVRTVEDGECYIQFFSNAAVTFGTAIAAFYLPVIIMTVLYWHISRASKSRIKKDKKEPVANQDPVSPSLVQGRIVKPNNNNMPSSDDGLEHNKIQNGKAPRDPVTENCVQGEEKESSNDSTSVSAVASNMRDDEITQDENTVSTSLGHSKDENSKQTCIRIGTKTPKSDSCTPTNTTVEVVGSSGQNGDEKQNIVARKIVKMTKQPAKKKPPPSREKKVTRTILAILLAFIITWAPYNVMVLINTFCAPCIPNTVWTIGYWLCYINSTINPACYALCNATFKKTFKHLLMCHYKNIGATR
Sequence of rat Serotonin, 5-Hydroxytryptamine Receptor 1 (5HT1), Non-Selective Binding, Htr1a (gene 24473) (P19327 whole entry, looked up): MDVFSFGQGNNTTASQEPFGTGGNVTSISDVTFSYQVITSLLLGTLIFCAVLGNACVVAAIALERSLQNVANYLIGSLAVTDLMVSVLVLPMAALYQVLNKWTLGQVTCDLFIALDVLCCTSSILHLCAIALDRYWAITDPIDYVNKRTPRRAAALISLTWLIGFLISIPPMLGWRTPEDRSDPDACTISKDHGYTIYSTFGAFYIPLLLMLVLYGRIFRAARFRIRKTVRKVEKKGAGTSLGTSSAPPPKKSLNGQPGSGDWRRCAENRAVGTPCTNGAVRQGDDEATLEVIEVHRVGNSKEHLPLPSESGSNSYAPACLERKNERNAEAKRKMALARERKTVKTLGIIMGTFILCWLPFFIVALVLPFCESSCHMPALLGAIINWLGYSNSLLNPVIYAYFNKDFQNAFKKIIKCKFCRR
Sequence of human Muscarinic, M4 Receptor, CHRM4 (gene 1132) (P08173 whole entry, looked up): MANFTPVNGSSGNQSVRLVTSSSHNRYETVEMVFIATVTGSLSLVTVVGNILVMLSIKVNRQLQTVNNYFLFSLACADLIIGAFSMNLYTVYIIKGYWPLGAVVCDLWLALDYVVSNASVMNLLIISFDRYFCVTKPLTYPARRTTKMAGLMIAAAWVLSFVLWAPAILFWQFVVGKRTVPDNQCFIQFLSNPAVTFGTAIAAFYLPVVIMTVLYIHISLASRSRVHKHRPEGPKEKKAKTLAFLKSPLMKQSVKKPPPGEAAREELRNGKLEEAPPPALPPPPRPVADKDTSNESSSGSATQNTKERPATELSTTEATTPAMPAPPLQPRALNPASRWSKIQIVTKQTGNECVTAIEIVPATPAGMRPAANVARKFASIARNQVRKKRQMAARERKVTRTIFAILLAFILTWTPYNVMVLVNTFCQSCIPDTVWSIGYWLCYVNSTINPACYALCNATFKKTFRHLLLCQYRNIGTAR
Sequence of Muscarinic acetylcholine receptor M1 (Homo sapiens) (P11229 whole entry, looked up): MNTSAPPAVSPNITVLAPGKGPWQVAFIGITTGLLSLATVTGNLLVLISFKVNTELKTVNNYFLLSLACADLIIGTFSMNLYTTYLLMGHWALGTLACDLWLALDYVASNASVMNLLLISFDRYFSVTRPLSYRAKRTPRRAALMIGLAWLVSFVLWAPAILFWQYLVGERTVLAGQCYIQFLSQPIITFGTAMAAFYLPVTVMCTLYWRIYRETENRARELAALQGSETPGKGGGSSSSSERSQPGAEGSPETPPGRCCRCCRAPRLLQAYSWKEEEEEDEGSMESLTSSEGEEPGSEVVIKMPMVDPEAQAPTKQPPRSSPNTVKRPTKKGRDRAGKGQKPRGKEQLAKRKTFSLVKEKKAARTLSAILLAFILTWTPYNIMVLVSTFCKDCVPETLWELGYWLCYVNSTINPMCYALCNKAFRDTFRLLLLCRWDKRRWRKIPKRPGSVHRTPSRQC
Sequence of human Vasopressin 1A Receptor (V1A), AVPR1A (gene 552) (P37288 whole entry, looked up): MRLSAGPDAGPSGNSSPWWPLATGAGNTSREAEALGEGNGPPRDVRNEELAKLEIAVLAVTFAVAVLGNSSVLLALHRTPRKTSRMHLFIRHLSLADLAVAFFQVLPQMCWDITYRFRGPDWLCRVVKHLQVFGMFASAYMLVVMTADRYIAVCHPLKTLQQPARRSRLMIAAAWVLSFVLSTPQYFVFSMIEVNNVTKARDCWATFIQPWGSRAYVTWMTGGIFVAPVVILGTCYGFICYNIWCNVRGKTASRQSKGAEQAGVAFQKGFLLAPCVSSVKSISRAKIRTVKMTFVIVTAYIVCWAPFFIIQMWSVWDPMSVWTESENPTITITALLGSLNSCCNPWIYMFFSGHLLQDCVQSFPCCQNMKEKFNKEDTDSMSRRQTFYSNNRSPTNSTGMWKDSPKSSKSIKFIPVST
Sequence of human Opioid Receptor Delta 1 (Opiate D1), OPRD1 (gene 4985) (P41143 whole entry, looked up): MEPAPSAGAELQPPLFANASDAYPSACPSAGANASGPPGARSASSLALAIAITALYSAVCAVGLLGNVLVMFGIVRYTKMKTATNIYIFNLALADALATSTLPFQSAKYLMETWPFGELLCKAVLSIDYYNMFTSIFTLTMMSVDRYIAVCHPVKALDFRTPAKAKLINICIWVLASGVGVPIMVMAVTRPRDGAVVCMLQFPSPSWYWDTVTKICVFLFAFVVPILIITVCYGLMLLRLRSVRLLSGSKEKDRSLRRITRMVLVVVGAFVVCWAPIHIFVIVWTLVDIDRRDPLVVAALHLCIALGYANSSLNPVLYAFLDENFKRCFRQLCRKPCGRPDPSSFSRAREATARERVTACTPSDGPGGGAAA

As for `O=C1c2ccc(O)c(O)c2C(=O)c2c(O)ccc(O)c21`, in [1], the result was inactive.

On to `CC=O`, for which the result in assay [1] and in assay [2] was inactive.

In general, AC50 refers to the concentration at which the activity in the assay is half-maximal. For the compound `CN(C)CCOC(c1ccccc1)c1ccccc1`, the AC50 in assay [3] is 6.56 µM (active). Moreover, the outcome in [4] was inactive.

Consider `CCCCCc1ccc(O)cc1`, for which, in assay [5], the result was inactive.

Consider `C[C@]12CC[C@@H]3c4ccc(O)cc4CC[C@H]3[C@@H]1C[C@@H](O)[C@@H]2O`, for which the result in assay [2] was inactive.

Regarding `NS(=O)(=O)O`, the result in assay [2] was inactive.

Turning to `O=C1OC2(c3ccccc31)c1cc(I)c(O)c(I)c1Oc1c2cc(I)c(O)c1I`, the half-maximal activity concentration (AC50) in assay [1] was 594 nM (active); in [5], 1.78 µM (active); in [2] it was 1.24 µM (active); in assay [4] it was 26.9 nM (active).

With `COc1cc(OC)nc(NC(=O)NS(=O)(=O)Nc2ccccc2C(=O)N(C)C)n1`, the call in assay [1] was inactive.

For `C=CC(=C)CC/C=C(\C)CCC=C(C)C`, the compound was classed as inactive in assay [4].

On to `CN(C)c1ccc(C(=C2C=CC(=[N+](C)C)C=C2)c2ccccc2)cc1`, for which the AC50 was 2.97 µM (active) and 3.18 µM (active) in [1]; 4.03 µM (active) and 2.32 µM (active) in assay [6]; 5.94 µM (active) and 1.63 µM (active) in [5]; 12.5 µM (active) in assay [2]; 6.79 µM (active) and 6.47 µM (active) in assay [4]. Also, the result in assay [2] was inactive.

`CC(C)(C)c1ccc(O)c(O)c1`: the AC50 in [1] was 25000 nM (active); in assay [5], 16 µM (active); in assay [4], 17400 nM (active). For the same compound, the outcome in assay [5] was inactive.

Consider `NC(=NCCCCCCN=C(N)/N=C(\N)Nc1ccc(Cl)cc1)/N=C(\N)Nc1ccc(Cl)cc1`, for which the AC50 in assay [1] is 618 nM (active); in [7] it was 3.15 µM (active); in assay [5], 2.18 µM (active); in assay [8] it was 4.71 µM (active); in assay [4] it was 3.32 µM (active) and 3.04 µM (active).

`N=C(N)c1ccc(OCCCCCOc2ccc(C(=N)N)cc2)cc1`: the concentration at half-maximal activity (AC50) in assay [1] was 12300 nM (active); in [10], 2.83 µM (active); in assay [11], 8.19 µM (active); in assay [12], 8.49 µM (active); in assay [8], 27.8 µM (active); in [3] it was 3.44 µM (active). The AC50 in assay [13] is 10.2 µM (active). Also, the compound was called inactive in [9] and in assay [5].

In the case of `CCCCC(CC)C(=O)O` (stereo not given), in assay [14], the outcome was inactive.

Regarding `CCc1cccc(CC)c1NC(=O)C(=O)O`, the outcome in [1] was inactive.
